# An excerpt weighted towards active compounds, which were near 7.9% of everything screened.
# Hedgehog inh = Sonic Hedgehog pathway inhibition; Shh-LIGHT2 Gli-luciferase reporter, 30 h; inhibition, % (no concentration beside the values); actives 2.1% (n = 22,000); AID 2313;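 active = mean inhibition across valid replicates above about 65%, limit read from the data; inconclusive = mean under the limit, yet half or more replicates past it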;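 also: pathway switched on by Shh-conditioned medium diluted 1 in 25 in low serum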
# MITF inhib = blocks MITF activity. TRPM1 promoter luciferase, luminescence, 24 h. inhibition, % (test concentration not listed). actives 0.28% (n = 37,000). AID 2240; in the data active = inhibition above about 85%; inconclusive = no clear call, values can overlap the other calls; inactive = below about 68%;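 also: human melanocyte line stably carrying TRPM1 promoter luciferase reporter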
# NOMO-1 viab = STK33 inhibitor candidate reducing NOMO-1 cell viability. NOMO-1 AML viability, CellTiter-Glo luminescence, 72 h. inhibition, % (no concentration beside the values). actives 7.5% (n = 37,000); in the data active = inhibition above about 80%; inconclusive = no clear call, values can overlap the other calls
# Active calls of the source: *; ? = inconclusive; nt = not tested or not shown; ! = repeats disagree.
SMILES,Hedgehog inh,MITF inhib,NOMO-1 viab
C=C(CO)C(=O)O[C@H]1CC(=C)[C@@H]2C[C@H](O)C(=C)[C@@H]2[C@H]2OC(=O)C(=C)[C@@H]21,89.7*,-44.9,120.8*
CC[C@@]1(O)C(=O)OCc2c1cc1n(c2=O)Cc2cc3c(O)cccc3nc2-1,68.2*,66.5,119.3*
C/C=C1/CN2C3CC1C(CO)C2Cc1c3[nH]c2ccc(OC)cc12 (centres undefined),-8.0,nt,nt
C=C(C)[C@@]12O[C@@H]1[C@@]1(C)C(=C[C@H]2O)CC[C@@H](O)[C@@H]1C,-3.4,-8.1,18.9
C[C@]12CCC(=O)C=C1C=CC1C2CC[C@@]2(C)C1CC[C@@]2(O)CCC(=O)O (some centres undefined),-37.5,1.0,16.9
Cc1ccc(NC(=O)c2cccc(OC(=O)N(C)c3ccccc3)c2)cc1C,76.4*,5.0,20.4
Cc1ccc(N2C(=O)NC(=O)C(CCc3ccccn3)(Cc3cccs3)C2=O)cc1 (centres undefined),nt,-0.3,15.7
COc1ccc(OC)c(NC(=S)NCCc2cnc[nH]2)c1,nt,-10.5,38.0
C[C@@H]1CC([C@H](O)CC2CC(=O)NC(=O)C2)C(=O)[C@@H](C)C1 (some centres undefined),68.4*,55.4,140.7*
COc1ccccc1OCCCn1cc(C(=O)c2ccccc2)c2ccccc21,nt,9.0,-0.1
O=c1c2ccccc2nc(CSc2ncnc3ccccc23)n1-c1ccccc1F,nt,70.7,?
C[CH2][Hg][S]c1ccccc1C(=O)O,?,105.0*,110.8*
NCC(=O)Nc1ccc(Br)cc1C(=O)c1ccccc1,nt,-124.8,4.0
Cc1cc(OC(=O)c2cccs2)c2c3c(c(=O)oc2c1)CCC3,-8.8,-8.1,8.7
CCN1C[C@]2(COC)[C@H](O)C[C@H](OC)[C@@]34[C@@H]5C[C@]6(O)[C@H](OC(=O)c7ccccc7)[C@@H]5[C@@](OC(C)=O)(C([C@H](OC)[C@H]23)[C@@H]14)[C@@H](O)[C@@H]6OC,22.0,9.7,28.7
CC(=O)CC(c1ccc(Br)cc1)c1c(O)c2ccccc2oc1=O (centres undefined),nt,8.5,-15.3
C=CC1CN2CCC3(C(=O)Nc4ccccc43)C2CC1/C(=C/OC)C(=O)OC (centres undefined),10.4,5.0,30.3
CCOC(=O)c1c(C)n(Cc2ccccc2)c2ccc(OCC(O)CNC(C)(C)C)cc12 (centres undefined),60.7,58.1,116.8*
CC(C)(C)NCC(O)c1ccccc1Cl (centres undefined),-6.1,-1.9,3.0
CC(=O)[C@H]1CC[C@H]2[C@@H]3CC[C@H]4C[C@H](O)CC[C@]4(C)[C@H]3CC[C@]12C,-33.2,38.5,39.6
CO[C@H]1[C@H](O)[C@H](O[C@H]2CC[C@]3(C)C4CC[C@]5(C)C(C6=CC(=O)OC6)CC[C@]5(O)C4CC[C@@H]3C2)O[C@@H](C)[C@@H]1O (some centres undefined),-4.8,21.3,110.4*
C[C@@H](N)[C@@H](O)c1ccccc1,-4.8,-4.9,11.1
CN[C@@H]1C[C@@]2(C)O[C@@H]([C@@H]1OC)n1c3ccccc3c3c4c(c5c6ccccc6n2c5c31)C(=O)NC4,103.0*,100.8*,113.8*
CCCCn1c(=O)c(C(=O)NCc2ccccn2)c(O)c2ccccc21,nt,31.9,66.3
COc1cc(C(=O)O[C@H]2[C@@H]3C=CO[C@@H](O[C@@H]4O[C@H](CO)[C@@H](O)[C@H](O)[C@H]4O)[C@@H]3[C@@]3(CO)O[C@@H]23)ccc1O,-25.8,-16.9,-14.5
SMILES,Hedgehog inh,MITF inhib,NOMO-1 viab
C=C(C)Cc1c(C)nc(SCC(=O)c2ccc(Cl)cc2)nc1OC(=O)N(C)C,nt,-4.3,-12.0
C=C1[C@@]23C(=O)O[C@H](C)[C@]24O[C@@]2(C(=C)[C@]5(C=CC(=O)OC5(C)C)CC[C@]32C)[C@H](O)[C@@]1(C)OC4=O,-2.3,0.7,8.6
Cc1cccc(N2C(=O)NC(=O)C(CCc3ccncc3)(CCc3ccncc3)C2=O)c1,nt,6.6,3.4
CC(C)(C)NC[C@H](O)COc1cccc2[nH]c(C#N)cc12,7.7,-6.7,1.4
Clc1cncc(N2CCNCC2)n1,-44.9,2.3,2.3
CCc1c(C(=O)OC)ncc2[nH]c3cc(OC)c(OC)cc3c12,-73.3,-25.3,30.2
CC12CCC3C(CC=C4CC(O)CCC43CO)C1CCC2OC(=O)c1ccccc1 (centres undefined),6.7,15.6,65.5
CC(C)(C)c1nc2ccccc2c(=O)n1-c1ccc(F)cc1F,1.3,2.0,9.5
C/C=C\C(=O)O[C@@H]1C[C@H]2O[C@@H]3C=C(C)C(=O)C[C@]3(C)[C@]1(C)[C@]21CO1,65.0*,91.9*,122.1*
CC(C)=CC1C(C(=O)OCc2coc(Cc3ccccc3)c2)C1(C)C (centres undefined),36.3,-7.7,8.2
CC1=CC2/C=C(\C)CCC(O)C(O)/C=C/C(=O)C23C(=O)NC(CC(C)C)C3C1C (centres undefined),71.1*,89.5*,121.3*
CC1=CC2OC3[C@H](O)C[C@@](C)([C@]34CO4)[C@@]2(CO)[C@H](O)C1=O (some centres undefined),40.1,71.8,123.5*
CN(CC(=O)Nc1ccc(Cl)cc1C(=O)c1ccccc1)S(=O)(=O)c1ccc(Cl)cc1,nt,10.7,18.0
C[C@@H]1CCOC(=O)C=CC=CC(=O)O[C@@H]2C[C@H]3O[C@@H]4C=C(CO)CC[C@]4(COC(=O)[C@H]1O)[C@]2(C)[C@]31CO1,-6.2,-4.4,-1.5
COc1ccc2c(c1)[C@]13CCCC[C@H]1[C@H](C2)N(C)CC3,19.5,6.3,31.9
CCCCC/C=C\C/C=C\C/C=C\C/C=C\CCCC(=O)NCc1ccc(O)c(OC)c1,41.3,7.5,117.1*
C=C1C([C@]2(C)C(CC(=O)OC)[C@@](C)(COC(C)=O)OC(=O)C[C@@H]2OC(C)=O)[C@@H](OC=O)[C@H](OC(=O)C(OC(C)=O)C(C)CC)[C@@]2(C)[C@H](c3ccoc3)CC(=O)C12O (some centres undefined),-17.3,4.6,-2.7
C[C@]12CC[C@H](O)C[C@H]1CCC1C2CC[C@]2(C)[C@@H](C3=CC(=O)OC3)[C@@H](O)C[C@]12O (some centres undefined),-46.6,-9.0,97.3*
O=C(c1ccco1)c1cn(CCCOc2ccccc2)c2ccccc12,nt,-0.1,31.1
CCOC(=O)C1C2c3ccccc3C(c3ccccc32)C1C(=O)OCC (centres undefined),-35.7,22.1,35.3
C[C@@H]1Cc2c(Cl)cc(C(=O)N[C@@H](Cc3ccccc3)C(=O)O)c(O)c2C(=O)O1,78.1*,nt,nt
C=C(CO)C(=O)O[C@H]1C/C(C)=C\CC/C(CO)=C\[C@H]2OC(=O)C(=C)[C@H]12,6.7,-15.3,122.5*
CCn1cnc2c(Nc3cccc(Cl)c3)nc(N[C@@H]3CCCC[C@@H]3N)nc21,73.2*,51.4,99.7*
CN1C2C[C@H](OC(=O)[C@H](CO)c3ccccc3)C[C@H]1[C@@H](O)C2,11.8,-13.6,-3.2
CNc1ccccc1C(=O)O,1.9,-8.6,1.6

# Compound activity: PubChem, Broad Institute
